These results are taken from PubChem BioAssay (NCI).

This is part of a sample that, as a whole, favours compounds with a hit. Of some 83,000 tested, about 20% had one in any assay.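 Cells were grown in 96-well plates and exposed to the test compound at a single concentration for 48 hours; results are reported as percent growth, with values below 10 considered active.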 The source made the active and inactive calls.

This test has as its system MDA-MB-468 breast. Description: NCI-60 one-dose screen, 48 h (100 = growth as untreated, 0 = no growth, -100 = all killed). To be noted: 10 µM unless noted.
In the case of `CC(=O)O[C@H]1[C@@H]2OC(=O)C(CSc3ccccc3)[C@@H]2C[C@H]2O[C@]2(C)CC/C=C(\C)CCC[C@@H]1C` (stereo not given in full), the growth is -10% (active).
To `C#Cc1cccc(Nc2nc3ccc([N+](=O)[O-])cc3nc2Nc2cccc(C#C)c2)c1` belongs -45.9% (active); to `N#Cc1cccc(-c2c(-c3ccc4ccccc4c3)oc3ccccc3c2=O)c1`, 3.16% (active); to `COc1ccc(-c2cc(-c3ccc(OC)cc3)nc(NCCCNc3ccnc4cc(Cl)ccc34)n2)cc1`, 74.8% (inactive).
The value for `C=CCc1nc2ccccc2s1` was -14.5% (active).
The value for `COc1ccc(-n2c(SCc3nnc(NC(=O)c4ccc(Br)cc4)s3)nc3cc(OC)c(OC)cc3c2=O)cc1` was 93.6% (inactive).
In the case of `COc1ccc(OC)c([N+](=O)[O-])c1C(=O)CNC(C)=O`, the growth was 98% (inactive).
To `COc1cccc(/C=C2\SC(N3CCN(c4ccccn4)CC3)=NC2=O)c1` belongs 101% (inactive).
To `N#Cc1c(-c2ccc(C(F)(F)F)cc2)cc(NCC2CCS(=O)(=O)CC2)n2c1nc1ccccc12` belongs 78.1% (inactive); to `CSc1ccc(-c2cc(-c3ccc(NC(=O)CCCN4CCCC4)cc3)nc(-c3ccc(NC(=O)CCCN4CCCC4)cc3)c2)cc1`, 14.4% (inactive).
To `O=C1[C@H]2Cc3c([nH]c4ccccc34)[C@@H](c3ccc(Cl)cc3)N2C(=O)CN1C1CCN(Cc2ccccc2)CC1` belongs 27.3% (inactive); to `CCN(CC)Cc1c(-c2cccc(OC(F)(F)F)c2)[nH]c2ccc(N3CCCC3)cc2c1=O`, 93.1% (inactive); to `Cc1ccc([N+](=O)[O-])c(C)n1`, 112% (inactive).
Consider `CC(C)(C)n1cc(-c2ccnc(NCCNS(=O)(=O)c3ccc(C(F)(F)F)cc3)c2)c(-c2ccccc2)n1`, for which the growth was 89.1% (inactive).
To `CC(C)(C)c1ccc(NS(=O)(=O)c2ccc3nc(NC(=O)c4cnccn4)[nH]c3c2)cc1` belongs -18.6% (active).
With `CCC(C)(C)c1ccc(Nc2ccc(Nc3ccc(C(C)(C)CC)cc3)cc2)cc1`, the growth is 101% (inactive).
To `CCCc1c(C)nc2scc(-c3ccc(Cl)cc3)n2c1=O` belongs 97.9% (inactive); to `O=C(CCl)NC1c2ccccc2Oc2ccccc21`, 71.5% (inactive).
As to `O=C(c1nc2ccccc2[nH]1)C1[C@@H](c2cccc(O)c2)C2CC3CCCCC3N2[C@@]12C(=O)Nc1cc(Cl)ccc12` (stereo not given in full), the growth was 32.5% (inactive).
The value for `N#CC1=C(N2CCOCC2)NC2c3ccccc3Sc3ccccc3N2C1=N` (stereo not given) was 99.9% (inactive); that for `Clc1ccc(Cl)c(N=Cc2ccc3c(c2)OCO3)c1` was 113% (inactive); that for `CCCCCCCC/C=C\CCCCCCCCOc1cccc(CC(=O)NCC[N+]2(C)CCCC2)c1` was 71.8% (inactive).
The value for `COC(=O)/C=C1\S/C(=N\NS(=O)(=O)c2ccc(C)cc2)N(c2ccccc2)C1=O` was 102% (inactive); that for `CCc1ccc(Nc2cc(C)c3ccc(O)cc3n2)cc1` was -11.2% (active).
Turning to `COc1ccc(-c2cnoc2-c2ccc(OC)cc2O)cc1`, the growth is 1% (active).
To `N=C(N)c1ccc(-c2ccc(-c3ccc(Cl)cc3)s2)s1` belongs -71.2% (active).
`O=C(Nc1nc(-c2ccccc2)cc(-c2ccc(Cl)cc2)n1)c1ccncc1`: the growth is 106% (inactive).
As to `COc1cc2nccc(Oc3ccc(NC(=O)C4(C(=O)Nc5ccc(F)cc5)CC4)cc3)c2cc1O`, the growth is 86.4% (inactive).
With `COc1ccc(OC)c(/C=C2\COc3ccc(O)c(O)c3C2=O)c1`, the growth was 16.6% (inactive).
For the compound `CC(C)N(CCOC(=O)Nc1ccccc1Cl)C(C)C`, the growth is 104% (inactive).
The value for `Nc1c(C(=O)Nc2cccc3ncccc23)sc2nc3c(cc12)C(=O)CCC3` was 12.4% (inactive); that for `CC1(C)NCCC[C@]2(C)[C@H]3CC[C@@H]4[C@H]5[C@H](C(=O)/C=C/c6ccco6)CC[C@]5(CO)CC[C@@]4(C)[C@]3(C)CC[C@@H]12` was 87.9% (inactive).
To `N#Cc1ccc(C(F)(F)F)nc1N1CCC(C(=O)Nc2ccc(Cl)cc2)CC1` belongs 69.2% (inactive); to `O=C(N/N=C/c1cc2ccccc2n2nnnc12)Nc1ccccc1`, 98.3% (inactive); to `Clc1ccccc1/C=C/c1nn2c(-c3ccncc3)nnc2s1`, 97.4% (inactive).
To `Cc1ccc(-c2nc(N3CCN(C(=O)Nc4ccc(Cl)c(C(F)(F)F)c4)CC3)c3ccccc3n2)cc1` belongs 77.2% (inactive); to `CCOC(=O)C(C#N)=C1CCN(C)CC1`, 123% (inactive).
`O=C(CCc1nnc2sc(-c3ccc(Cl)cc3Cl)nn12)c1nc2ccccc2[nH]1`: the growth is -56.2% (active).
Take `COc1ccc(C(O)c2cc3c(N)c(C(=O)Nc4ccc(Br)cc4)sc3nc2C)cc1` (stereo not given): the growth was -0.733% (active).
The value for `COc1ccc(C(O)c2cc3c(N)c(C(=O)Nc4ccc(Cl)cc4)sc3nc2C)cc1` (stereo not given) was 3.39% (active).
